High-throughput results from PubChem BioAssay.
UCHL1 inh: inhibitors of human UCHL1 deubiquitinase; purified UCHL1, Ub-rhodamine cleavage fluorescence; inhibition, % at 20 µM; 0.2% of 47,000 active; AID 1645859, 2021
Target sequence (P09936 whole entry, looked up): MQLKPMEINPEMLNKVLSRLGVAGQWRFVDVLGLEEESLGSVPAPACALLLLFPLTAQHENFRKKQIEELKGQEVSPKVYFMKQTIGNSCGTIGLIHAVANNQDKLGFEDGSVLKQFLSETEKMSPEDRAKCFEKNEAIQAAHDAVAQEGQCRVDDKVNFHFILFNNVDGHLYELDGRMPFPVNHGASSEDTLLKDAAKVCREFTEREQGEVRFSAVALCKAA
USP7 block: inhibitors of human USP7 deubiquitinase; inhibition, % at 20 µM; purified USP7, Ub-rhodamine cleavage fluorescence; 0.3% of 47,000 active; AID 1645854, 2021
OTUD3 inh: inhibitors of human OTUD3 deubiquitinase; inhibition, % at 25 µM; purified OTUD3, Ub-rhodamine fluorescence, 2 h; OTU domain-containing protein 3 (Homo sapiens), Q5T2D3; 0.7% of 47,000 active
Numbers without * were called inactive. Rows were chosen to be rich in hits. Some 0.83% of all compounds tested hit in one or more screens of this group. Cut-off read from the data, not from the text of the source: active = inhibition above about 30%; inactive = the rest.

SMILES	UCHL1 inh	USP7 block	OTUD3 inh
Cc1c(Cl)cccc1NC(=O)Cn1cc(C(=O)C2CC2)c2ccccc21	3	36*	-4
COc1cc(Cl)c(C)cc1NC(=O)Cn1c(=O)n(CC(=O)NCc2ccco2)c(=O)c2ccccc21	8	-22	40*
Cc1nnc(-c2ccc3ccn(CC(=O)N4CCN(c5ccccc5)CC4)c3c2)o1	25	-15	73*
COc1ccc(CC(=O)Nc2ccccc2-c2nc3ccccc3[nH]2)cc1OC	8	13	16
CCOC(=O)c1c2ccc(OCC(=O)NCc3ccco3)cc2n2ccccc12	-37	-71	-24
CC1(c2ncc(CNC(=O)c3n[nH]c4c3CCCC4)cn2)CCCCO1 (stereo not drawn)	2	8	12
CCOC(=O)c1cc2c(=O)n3ccccc3nc2n(Cc2ccco2)c1=NC(=O)COc1ccc2ccccc2c1	43*	27	-41
O=C1c2cccc(O)c2C(=O)c2c(O)cccc21	-26	-83	-98
O=C(COc1ccccc1)Nc1ccc(-c2nc3cnccc3o2)c(O)c1	-2	36*	-18
COc1ccc(OCC(=O)Nc2cc(C)c(O)c(-c3nc4ccccc4o3)c2)cc1	1	4	2
Cc1c(C)c2ccc(OCC(=O)NCc3ccccn3)c(C)c2oc1=O	1	6	7
Cc1nnc(-c2ccc3ccn(CC(=O)NC4CCCC4)c3c2)o1	-1	0	-6
CCOC(=O)N1CCN(S(=O)(=O)c2ccc(C(=O)Nc3ccc(S(N)(=O)=O)cc3)cc2)CC1	0	-1	-7
CC(C)(C)C(=O)N1CCCC(c2nn(CCOc3ccccc3)c3nccnc23)C1 (stereo not drawn)	0	-6	8
COc1ccccc1NC(=O)NCCc1cn(C)c2ncccc12	1	-8	4
N#Cc1c(-c2ccc3c(c2)OCO3)ccn2nc(-c3ccco3)nc12	-8	-23	-10
Cc1nc(-c2csc(S(=O)(=O)Nc3cccc(Cl)c3C)c2)no1	2	5	10
CCc1nc2c(C#N)c(-c3ccc(Cl)cc3)ccn2n1	7	-45	32*
COCCN1C(=O)c2ccccc2C(C(=O)Nc2ccccn2)C12CCCCC2 (stereo not drawn)	-1	1	-8
CC(=O)NS(=O)(=O)c1ccc(NC(=O)/C=C/c2cn(-c3ccccc3)nc2-c2ccccc2)cc1	12	41*	9
CCc1ccccc1N(CC(=O)NCc1ccncc1)S(C)(=O)=O	3	4	5
CSCC[C@H](NC(=O)C1Cc2c([nH]c3ccccc23)C2c3ccccc3C(=O)N12)C(=O)NCc1ccccc1 (stereo partly drawn)	-1	-2	2
CCOC(=O)N1CCC(NC(=O)c2cc(C(=O)Nc3ccc(S(=O)(=O)N4CCCCC4)cc3)ccc2CO)CC1	6	8	39*
CCC(=O)Nc1ccc(Nc2cc(N3CCCCC3)nc(C)n2)cc1	-1	0	-5
COc1ccc(C(=O)Nc2cnc(-c3ccccc3)nc2)cc1	0	2	-7
SMILES	UCHL1 inh	USP7 block	OTUD3 inh
O=C(Nc1nccs1)C1c2ccccc2C(=O)N(Cc2ccccc2)C12CCCC2 (stereo not drawn)	69*	23	10
O=C(Cn1cc(C(=O)C2CCCCC2)c2ccccc21)Nc1ccccc1C(F)(F)F	2	19	6
COc1ccc(-c2c(-c3ccc(OCCN4CCOCC4)cc3O)n[nH]c2C)cc1OC	0	-1	-3
CCOc1ccccc1C(=O)Oc1ccc(-n2cnnn2)cc1	2	-16	9
COc1cc(/C=C/C(=O)OCC(=O)Nc2ccc([N+](=O)[O-])cc2OC)ccc1O	24	34*	47*
Cn1nccc1C(=O)N[C@@H]1C[C@@H](Oc2cccc(F)c2)[C@H](O)[C@H]1N1CCC(O)CC1	-7	-5	-34
CCCCN1C(=O)C2C(C(=O)Nc3ccc(Oc4ccccc4)cc3)C3C=CC2(O3)C1C(=O)NC1CCCCC1 (stereo not drawn)	-3	-5	16
O=C(Cn1c(=O)c2ccccc2n(CC(=O)Nc2cc(Cl)cc(Cl)c2)c1=O)NCc1ccco1	0	2	12
COc1cccc(NC(=O)Cn2c(=O)n(CCCC(=O)NCc3ccco3)c(=O)c3ccccc32)c1	1	-1	16
Cc1ccc(NC(=O)Cc2nnc3c(-c4nc(C5CC5)no4)cccn23)c(C)c1	9	7	-13
COC(=O)c1ccccc1NC(=O)Cn1c(=O)n(CCCC(=O)NCc2ccco2)c(=O)c2ccccc21	3	11	68*
COc1ccccc1-n1c(O)c(C2NCCc3c2[nH]c2ccccc32)c(=O)[nH]c1=O (stereo not drawn)	-14	-17	-58
CC(=O)c1cccc(NC(=O)C(C)OC(=O)c2cc3ccccc3[nH]2)c1 (stereo not drawn)	1	9	33*
Cc1ccccc1C(=O)N1CCN(CCNC(=O)C(=O)Nc2ccc(F)cc2)CC1	-5	0	-4
Cc1nnc(-c2ccc3ccn(CC(=O)NC4CCCCCC4)c3c2)o1	1	0	9
Cc1cc(O)c2c3c(c(O)cc2c1)C(=O)c1c(O)cccc1C3=O	67*	60*	67*
O=C(Nc1nc2c(s1)COCC2)c1cc(-c2ccco2)[nH]n1	-15	-38	64*
COc1ccc(N(C)S(=O)(=O)c2cccc(C(=O)OC(C)C(=O)Nc3cccc(C(C)=O)c3)c2)cc1 (stereo not drawn)	4	10	4
Cc1ccc(C(=O)N2CCOC(c3nc(C(C)(C)C)n[nH]3)C2)c(=O)[nH]1 (stereo not drawn)	1	4	11
COc1cc(/C=C/C(=O)O)ccc1O	0	2	-1
Cc1nnc(-c2ccc3ccn(CC(=O)N4CCCc5ccccc54)c3c2)o1	51*	-27	2
COc1ccc(-n2nc(C(=O)Nc3ccc(OC)cc3OC)cc2-c2cccnc2)cc1	4	1	-2
CCCCC/C=C/c1c(O)cc(CC=C(C)C)c(O)c1C=O	-15	-13	3
Cc1ccc(NC(=O)Cc2nnc3c(-c4nc(C5CC5)no4)cccn23)cc1F	31*	53*	7
COc1ccc(N2CCn3c(SCC(=O)Nc4cccc(F)c4)nnc32)cc1	5	13	14
SMILES	UCHL1 inh	USP7 block	OTUD3 inh
CC(C)CCN1C(=O)C2C(C(=O)Nc3ccc(Oc4ccccc4)cc3)C3C=CC2(O3)C1C(=O)NC1CCCCC1 (stereo not drawn)	4	-97	30*
O=C(/C=C/c1ccco1)Nc1nc2c(s1)COCC2	-17	-32	-41
COCCCN1CCn2c(nc3cc(C(=O)NC4CCCCC4)ccc32)C1	-9	-14	-153
CCCCCCCCC/C=C/C(=O)CCc1c(O)c(C=O)c2c(c1O)C(=O)OC2O (stereo not drawn)	86*	87*	75*
CCC(C(=O)NCc1ccncc1)N(c1cccc(Cl)c1)S(C)(=O)=O (stereo not drawn)	3	-13	32*
CNC(=O)Cc1ccc(NC(=O)/C=C/c2cn(-c3ccccc3)nc2-c2ccc(F)cc2)cc1	1	7	0
CCc1ccc(NC(=O)Cn2cc(C(=O)N3CCCC3)c(=O)c3ccc(C)nc32)cc1	-6	-7	-13
